About 83,000 compounds went through this panel and 20% of them were active in at least one assay; those are over-represented in the sample as a whole.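 Each cell line was grown in a 96-well plate and treated with one concentration of compound for 48 hours. Values below 10 were considered active.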 Unmarked numbers belong to inactive results. Activity calls are given as the source filed them.
Columns and labels:
Test in all cases: NCI-60 one-dose screen, 48 h (100 = growth as untreated, 0 = no growth, -100 = all killed)
Details in all cases: 10 µM unless noted
NCI-H23 lung = tested on: NCI-H23 lung
NCI-H226 lung = tested on: NCI-H226 lung
NCI-H322M lung = tested on: NCI-H322M lung
HOP-62 NSCLC = tested on: HOP-62 NSCLC
NCI-H460 lung = tested on: NCI-H460 lung
HOP-92 NSCLC = tested on: HOP-92 NSCLC
NCI-H522 lung = tested on: NCI-H522 lung
A549/ATCC NSCLC = tested on: A549/ATCC NSCLC
786-0 renal = tested on: 786-0 renal
COLO 205 colon = tested on: COLO 205 colon
DU-145 prostate = tested on: DU-145 prostate
K-562 leukemia = tested on: K-562 leukemia
MALME-3M melanoma = tested on: MALME-3M melanoma
MDA-MB-231 breast = tested on: MDA-MB-231 breast
RXF 393 renal = tested on: RXF 393 renal
SF-268 CNS = tested on: SF-268 CNS
SF-295 CNS = tested on: SF-295 CNS
SF-539 CNS = tested on: SF-539 CNS
UACC-257 melanoma = tested on: UACC-257 melanoma
M14 melanoma = tested on: M14 melanoma

Row | SMILES | growth (NCI-H23 lung) | growth (NCI-H226 lung) | growth (NCI-H322M lung) | growth (HOP-62 NSCLC) | growth (NCI-H460 lung) | growth (HOP-92 NSCLC) | growth (NCI-H522 lung) | growth (A549/ATCC NSCLC) | growth (786-0 renal) | growth (COLO 205 colon) | growth (DU-145 prostate) | growth (K-562 leukemia) | growth (MALME-3M melanoma) | growth (MDA-MB-231 breast) | growth (RXF 393 renal) | growth (SF-268 CNS) | growth (SF-295 CNS) | growth (SF-539 CNS) | growth (UACC-257 melanoma) | growth (M14 melanoma)
1 | CC1(C)CC[C@]23CC[C@]4(C)[C@H](CC[C@@H]5[C@@]6(C)C/C(=C/c7ccncc7)C(=O)C(C)(C)[C@@H]6CC[C@]54C)[C@H]2[C@H]1OC3=O | 61.4% [100 µM] | 77.4% [100 µM] | 96.5% [100 µM] | 10.2% [100 µM] | 51% [100 µM] | 16.8% [100 µM] | 50.9% [100 µM] | 70.1% [100 µM] | 31% [100 µM] | 90.5% [100 µM] | 80.5% [100 µM] | 50.7% [100 µM] | 67.6% [100 µM] | 37.5% [100 µM] | 43.6% [100 µM] | 42.7% [100 µM] | 25.1% [100 µM] | 6.84% [100 µM] (active) | 84.5% [100 µM] | 79.3% [100 µM]
2 | C=C(C)[C@@H]1CC[C@]2(COCCCN)CC[C@]3(C)[C@H](CC[C@@H]4[C@@](C)(CCCNCCCN)[C@H](C(=C)C)CC[C@]43C)[C@@H]12 | -53.5% [100 µM] (active) | -41.6% [100 µM] (active) | -76.2% [100 µM] (active) | -47.7% [100 µM] (active) | -74.7% [100 µM] (active) | -69.5% [100 µM] (active) | -49.8% [100 µM] (active) | -55.7% [100 µM] (active) | -49.7% [100 µM] (active) | -50.3% [100 µM] (active) | -83.4% [100 µM] (active) | -34.1% [100 µM] (active) | -58.2% [100 µM] (active) | -63.8% [100 µM] (active) | -48.6% [100 µM] (active) | -58.7% [100 µM] (active) | -52.7% [100 µM] (active) | -62.2% [100 µM] (active) | -74.1% [100 µM] (active) | -35.4% [100 µM] (active)
3 | C=C(C)[C@@H]1CC[C@]2(C(=O)NCCCCCCN(CCCN)CCCN)CC[C@]3(C)[C@H](CC[C@@H]4[C@@]5(C)CC[C@H](OCCCN)C(C)(C)[C@@H]5CC[C@]43C)[C@@H]12 | 77.4% [100 µM] | 111% [100 µM] | 80.7% [100 µM] | 93.2% [100 µM] | -16.2% [100 µM] (active) | 76.1% [100 µM] | 88.8% [100 µM] | 46.2% [100 µM] | 61.9% [100 µM] | 18.9% [100 µM] | 55% [100 µM] | 1.52% [100 µM] (active) | 43.7% [100 µM] | 37.3% [100 µM] | 69.6% [100 µM] | 99.1% [100 µM] | 92.2% [100 µM] | 79.9% [100 µM] | 88% [100 µM] | 106% [100 µM]
4 | Cn1cc(-c2nnc(-c3ccccc3)s2)c2cc(Br)cnc21 | 85% | 64% | 88.2% | 74.3% | 95.4% | 42.3% | 89.5% | 83.1% | 99.6% | 104% | 92.6% | 70.7% | 69.9% | 39.3% | 102% | 91.7% | 95.5% | 78.9% | 100% | 101%
5 | CCCCCCCCCCCCNC(=S)N/N=C/c1ccccc1O | 60.9% | 69.2% | 83.5% | 74% | 49.6% | 84.2% | 78.1% | 95.6% | 89.5% | 33.1% | 68.1% | 61.2% | 98.9% | 78.8% | 107% | 65.5% | 70.7% | 85.4% | 98.2% | 78.1%
6 | CC(C)CCSc1nc(N)nc2nc[nH]c12 | 104% | 96.7% | 143% | 102% | 96.8% | 76.4% | 79.9% | 104% | 95.9% | 102% | 107% | 81.7% | 250% | 106% | 106% | 108% | 132% | 87.4% | 113% | 91.6%
7 | O=c1cc(-c2ccccc2)oc2cc(OCc3cn(Cc4ccc(F)cc4)nn3)cc(O)c12 | 45.8% [100 µM] | 60.9% [100 µM] | 86.1% [100 µM] | -28.5% [100 µM] (active) | 71.4% [100 µM] | -3.35% [100 µM] (active) | 15.1% [100 µM] | 81.2% [100 µM] | 2.24% [100 µM] (active) | 103% [100 µM] | 65.8% [100 µM] | 109% [100 µM] | 6.44% [100 µM] (active) | 12% [100 µM] | 9.11% [100 µM] (active) | 14.4% [100 µM] | 10.4% [100 µM] | 1.1% [100 µM] (active) | 86.3% [100 µM] | 65.9% [100 µM]
8 | Cc1ccc2c(n1)C(=O)C(Cl)=C(Nc1ccc(N3CCN(C)CC3)cc1)C2=O | 16.7% | 105% | 97.3% | 63.7% | 97.2% | -86.3% (active) | -63.8% (active) | 97.6% | 52.2% | 82.5% | -18.7% (active) | -12.3% (active) | -75.5% (active) | -62.8% (active) | 62.8% | 77.7% | 99.4% | -24.5% (active) | 57.2% | 73.8%
9 | CCCCCn1sc(=O)n(Cc2ccc(CNC(=O)OCc3ccc4cccc(O)c4n3)cc2)c1=O | 25.1% | 21.9% | 41.8% | -0.186% (active) | 6.42% (active) | -52.5% (active) | -49.1% (active) | 20.6% | -71% (active) | -45.2% (active) | -15% (active) | 3.39% (active) | -77.7% (active) | -62.5% (active) | -76.8% (active) | 27.6% | 31.1% | -69.6% (active) | 0.0301% (active) | -64.7% (active)
10 | N#CCCc1c[nH]c2ccccc12 | 105% | 90.3% | 94.1% | 82% | 97.7% | 75.5% | 94.6% | 89% | 104% | 99.5% | 107% | 85.4% | 98.9% | 97.1% | 107% | 91% | 98.3% | 95.9% | 90.9% | 94.7%
11 | COc1cc2c(c(OC)c1)C1c3cc(OC)ccc3NC(=O)N1CC2 (stereo not given) | 92.9% | 99.3% | 102% | 67.6% | 79.2% | 80.6% | 38.3% | 67.2% | 95.6% | 80.5% | 102% | 30.8% | 75.5% | 66.5% | 98.2% | 80.4% | 74% | 85.1% | 90.8% | 59.4%
12 | NC(=O)c1c(NC(=O)COC(=O)Cc2ccccc2F)sc2c1CCC2 | 99.2% | 94.4% | 126% | 115% | 100% | 89.3% | 85.5% | 103% | 97.6% | 101% | 104% | 139% | 109% | 101% | 109% | 99.6% | 129% | 94.9% | 4.15% (active) | 105%
13 | CCOC(=O)c1nn(C2CCCCO2)c2ccc(NC(=O)CN3CCOCC3)cc12 (stereo not given) | 99.7% | 106% | 95.7% | 100% | 101% | 108% | 106% | 106% | 98.3% | 118% | 107% | 90.4% | 104% | 102% | 122% | 97.5% | 101% | 98.1% | 98.8% | 102%
14 | c1coc2occoc=2o1 | 104% | 97.2% | 110% | 94.7% | 113% | 85.8% | 91.7% | 97% | 102% | 122% | 111% | 99.1% | 103% | 108% | 117% | 105% | 99.1% | 95.2% | 106% | 101%
